Screens deposited in PubChem BioAssay by National Center for Advancing Translational Sciences (NCATS).
Pol beta inh – DNA polymerase beta (human) inhibition | P06746 | Pol beta primer extension/strand displacement, fluorescence kinetic | Potency, µM (titrated, usually from 114 µM), inactives show top-dose activity change, negative = inhibition, hits mostly inhibitors | 340,000 compounds, 1.3% hits; note: % is set by controls: 0 for no effect and ±100 for the full control effect
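Pol beta (10 nM) and compounds were preincubated 15 min at room temperature, then 50 nM substrate (final) started primer extension/strand displacement. Reads were taken at 0 and 10 min; concentration-response data were fitted to a four-parameter Hill equation.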
POLI inh – DNA polymerase iota (human) inhibition; AID 588590; Q9UNA4; Potency, µM (top dose mostly 115 µM), for inactives: at the highest dose activity, negative = inhibition, most hits filed as inhibitors; 390,000 compounds, 1% hits; Pol iota fluorescent replication assay, 10 min
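Pol iota at 10 nM preincubated 15 min with compounds at room temperature; reaction started with fluorescent substrate, 50 nM final. Fluorescence read kinetically at 0 and 10 min; buffer-only wells as negative control.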
POLH inh – blocks human DNA polymerase eta activity. Potency, µM (top dose mostly 114 µM), for the others: at the highest dose activity change, negative = inhibition, actives largely listed as inhibitors. Q9Y253. 390,000 compounds, 1.2% hits. recombinant Pol eta, fluorescent DNA replication assay; note: % is set by controls: 0 for no effect and ±100 for the full control effect
Target sequence (Q9Y253 whole entry, looked up): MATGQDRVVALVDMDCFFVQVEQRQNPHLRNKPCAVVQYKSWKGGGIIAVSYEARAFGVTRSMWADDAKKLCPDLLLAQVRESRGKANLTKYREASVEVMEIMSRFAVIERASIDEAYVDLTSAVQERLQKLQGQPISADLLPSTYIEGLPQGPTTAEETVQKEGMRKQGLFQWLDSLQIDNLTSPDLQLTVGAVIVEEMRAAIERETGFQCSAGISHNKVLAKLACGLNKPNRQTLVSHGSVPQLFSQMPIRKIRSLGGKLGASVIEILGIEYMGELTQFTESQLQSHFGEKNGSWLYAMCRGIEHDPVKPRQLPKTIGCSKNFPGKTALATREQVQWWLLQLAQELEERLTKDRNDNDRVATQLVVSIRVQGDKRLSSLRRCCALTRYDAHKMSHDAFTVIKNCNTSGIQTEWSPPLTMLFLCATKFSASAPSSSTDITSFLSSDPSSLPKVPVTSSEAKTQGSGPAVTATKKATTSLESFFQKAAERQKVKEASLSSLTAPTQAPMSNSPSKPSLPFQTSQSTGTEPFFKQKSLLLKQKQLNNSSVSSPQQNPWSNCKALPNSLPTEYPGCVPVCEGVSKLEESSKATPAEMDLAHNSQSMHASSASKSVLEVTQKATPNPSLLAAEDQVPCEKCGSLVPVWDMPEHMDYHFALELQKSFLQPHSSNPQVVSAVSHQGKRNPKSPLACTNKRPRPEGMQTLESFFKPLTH
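Pol eta (10 nM) was preincubated with compounds for 15 min at room temperature, after which fluorescent replication substrate (50 nM final) was added to start the reaction. Fluorescence was read kinetically at 0 and 10 min.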
Pol kappa inh – inhibitors of human DNA polymerase kappa; Potency, µM (top dose mostly 107 µM), for the others: at the highest dose activity, negative = inhibition, actives largely listed as inhibitors; 400,000 compounds, 0.53% hits; purified Pol kappa, fluorescent DNA synthesis assay, 10 min; AID 588579; note: % is set by controls: 0 for no effect and ±100 for the full control effect
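First, compounds were pin-transferred onto 10 nM Pol kappa. After 15 min at room temperature, substrate was added to 50 nM final. Fluorescence was then measured kinetically at 0 and 10 min.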
FEN1 inh – human FEN1 inhibition; P39748; Recombinant FEN1 flap cleavage, fluorescence, 15 min; Potency, µM (doses to about 114 µM), for inactives: at the top dose activity change, negative = inhibition, hits mostly inhibitors; 390,000 compounds, 0.35% hits; AID 588795; note: % is set by controls: 0 for no effect and ±100 for the full control effect; nearly all actives have a fitted effect of over 65% in size
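Concentration–response screening of FEN1 (10 nM): 15 min compound preincubation at room temperature, reaction started with 50 nM substrate and read at 0 and 15 min. Corrected, normalized data were fitted by a four-parameter Hill equation.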
TDP1 block – inhibitors of human tyrosyl-DNA phosphodiesterase TDP1 | recombinant TDP1, AlphaScreen DNA substrate cleavage | Potency, µM (highest dose often 130 µM), without a hit: at the highest dose activity change, negative = inhibition, most hits filed as inhibitors | Q9NUW8 | AID 485290 | 350,000 compounds, 0.28% hits; note: % is set by controls: 0 for no effect and ±100 for the full control effect; nearly all actives have a fitted effect of over 40% in size
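Compounds were preincubated with Tdp1 (1 nM final) for 15 min at room temperature before substrate (15 nM final) started a 5 min reaction; beads (10 ug/ml final) were then added for 10 min before AlphaScreen detection.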
Active calls of the source: *; ? = inconclusive; · = no result given; ! = a repeat was not active; [ ] = another dose, or the depositor's remark. Only some compounds are listed: those with a hit (about 2.4% of all), similar ones and a draw of the others. Calls come from the whole dose curve; as a rule, active = well fitted curve in the direction sought with a large enough effect; inconclusive = small, poorly fitted or top-dose-only effect, or another doubt; inactive = no such curve, though single readings can be large; an effect the other way counts as inactive or inconclusive. Potency is the fitted concentration of half-maximal effect.

SMILES | Pol beta inh | POLI inh | POLH inh | Pol kappa inh | FEN1 inh | TDP1 block
O=C(CSc1ccc(-c2ccco2)nn1)Nc1ccccc1F | ? | ? | -14% | -43% | 8% | 2%
NC(CO)C(=O)NNCc1ccc(O)c(O)c1O (stereo unspecified) | ? | 32µM* | 1% | 2%[60.1 µM] | 20µM* | ?
Cc1cccc(NC(=O)C2CCCN2S(=O)(=O)c2ccc3nc(-c4ccccc4)[nH]c3c2)c1 (stereo unspecified) | ? | ? | 79µM* | ? | -3% | 3%
COc1ccc(-n2c(-c3ccc(C)cc3)cc3c2CC(C)(C)CC3=O)c(OC)c1 | 53% | 3% | -14% | -3% | -24% | 13%
O=C(Nc1cc(C(=O)Nc2ccc(S(=O)(=O)O)cc2S(=O)(=O)O)cc(C(=O)Nc2ccc(S(=O)(=O)O)cc2S(=O)(=O)O)c1)Nc1cc(C(=O)Nc2ccc(S(=O)(=O)O)cc2S(=O)(=O)O)cc(C(=O)Nc2ccc(S(=O)(=O)O)cc2S(=O)(=O)O)c1 | 0.22µM* | 1.3µM* | 0.1µM* | 0.18µM*! | -119% | 5µM*
CCOC(=O)c1noc2nc(C)n(CC(=O)Nc3ccc(OC)c(Cl)c3)c(=O)c12 | 20µM* | 10% | -9% | 4%[60.1 µM] | 0% | 2%
CC1CCN(C(=O)COC(=O)c2ccc(Br)o2)CC1 | 5% | 36% | -18% | 0% | -1% | 9%
Cc1ccc2c(c1)c(=O)c(C(=O)c1ccncc1)cn2CC(=O)Nc1c(C)cccc1C | -17% | 10% | -9% | -10%[60.1 µM] | -1% | -2%
O=C(COC(=O)c1cc(S(=O)(=O)N2CCc3ccccc3C2)ccc1Cl)NCc1ccco1 | 40µM* | ? | 20µM* | ? | -18% | 3%
CCCCCCCCCCCCCCCCCCc1ccc(C(=O)/C=C\C(=O)O)cc1 | · | · | · | 13µM* | · | ?
CCOC(=O)c1sc(=S)n(-c2ccccc2)c1C | -4% | 2% | -22% | 5% | -17% | 4%
Cc1ccc(S(=O)(=O)N2CCN(C(=O)CN(Cc3ccco3)Cc3cccs3)CC2)cc1 | · | 13% | -16% | 9% | 7% | ·
Cc1ccc(C)c(NC(=O)NNC(=O)c2cc3ccccc3cc2O)c1 | 35µM* | 35µM* | ? | ? | -4% | -10%
Cc1cccc(NS(=O)(=O)c2ccc3c(c2)CCN3C(=O)C2CCC2)c1 | 5% | 27% | -23% | 4% | -21% | 0%
CC1CCCCC1NC(=O)CSc1ccc([N+](=O)[O-])cc1 (stereo unspecified) | 7% | 55% | -6% | 1% | -9% | ·
N#CC1=C2SCN(c3ccccc3)CN2C(=O)CC1c1cccs1 (stereo unspecified) | ? | -6% | -7% | -14% | -8% | ·
CCN(CC)C1=CC2=CC(=C(C#N)C#N)CCC2CC1 (stereo unspecified) | 3% | ? | -15% | -25% | ? | 1%
O=C(/C=C/c1ccco1)N(Cc1ccccc1F)C1CCS(=O)(=O)C1 (stereo unspecified) | ? | 50µM* | ? | -22% | 10% | 3%
Cc1cc(C)c(NC(=O)c2cc(S(=O)(=O)N3CCCC3)cn2C)c(C)c1 | -12% | -9% | -4% | -13%[60.1 µM] | 20% | -2%
Cn1ncc(N=Cc2c(O)ccc3ccccc23)c1C(=O)Nc1cccc(Cl)c1 | 1% | ? | 50µM* | -10% | 10% | 8%
Cc1ccc(-c2nc(=Nc3c(C)cc(C)cc3C)sn2-c2ccccc2)cc1 | · | 8% | · | -12% | -21% | 5%
NC(=O)C1(N2CCCCC2)CCN(C(=O)Nc2ccc(F)cc2F)CC1 | 3% | 30% | · | 0% | 10% | 1%
O=C(Nc1ccc(S(=O)(=O)N2CCOCC2)cc1)c1ccc(=O)[nH]c1 | 13µM* | ? | -2% | -28% | -5% | 0%
Nc1c2c(=O)[nH]c(O)cc2nn1-c1ccccc1 | · | 8.9µM* | 50µM* | ? | ? | ·
O=C(CN1CCN(C(=O)c2ccco2)CC1)Nc1c2c(nc3c1CCC3)CCCC2 | 1% | 1% | -10% | -16% | -1% | 89µM*
SMILES | Pol beta inh | POLI inh | POLH inh | Pol kappa inh | FEN1 inh | TDP1 block
CCOP(=O)(OCC)C(C#N)=C1SCN(c2ccccc2)CS1 | · | ? | 40µM* | -15% | 13% | ·
CCOC(=O)c1ccc(NC(=O)COc2cc3oc(=O)c(CC(C)O)c(C)c3cc2Cl)cc1 (stereo unspecified) | ? | ? | 1% | -15% | -8% | ·
C/C(=N\NC(=O)c1ccc(N2CCCC2=O)cc1)c1ccc(O)cc1O | -2% | 45µM* | -4% | -21% | 20% | 1%
COc1cc(/C=C/C(=O)OCC(=O)N2CCN(S(=O)(=O)c3ccc(C)cc3C)CC2)ccc1O | 35µM* | ? | 20µM* | ? | -17% | ·
CC(C)(C)OC(=O)Cc1nnc(-c2cc3ccccc3[nH]2)s1 | · | · | · | · | · | 1%
C/C(=N/Nc1ccc(C(=O)O)cc1)c1ccc(O)c(O)c1O | 22µM* | -13% | ? | -27% | ? | ?
Cc1cc[n+](CCC2CCCCC2)c2ccccc12 | · | 38% | · | 5% | 3% | ·
Cc1ccc(CCNc2nc3c(S(=O)(=O)c4ccccc4)nnn3c3ccsc23)cc1 | 1% | 8% | 2% | -25% | 89µM* | 3%
O=c1cc(-c2ccc(O)c(O)c2)oc2ccc3ccccc3c12 | · | ? | ? | -24% | ? | ·
CC(=O)c1cccc(NC(=O)c2ccc3nc(C(C)C)oc3c2)c1 | 27% | 9% | 4% | -8%[60.1 µM] | -13% | 2%
Cc1ccc(NC(=O)CSc2nc3ccccc3c3nc(CCc4c(C)n[nH]c4C)nn23)cc1F | 5% | ? | ? | -18% | -5% | 79µM*
O=C1C=C(c2ccccc2)OC(c2ccccc2)O1 (stereo unspecified) | 11µM* | 116% | -24% | -20% | 2% | 0%
Nc1cc(=O)[nH]c(SCC(=O)N2N=C(c3ccc4ccccc4c3)CC2c2ccccc2)n1 (stereo unspecified) | 5% | 45µM* | ? | -8% | -7% | ?
C#CCOCCOCCOCCNc1nc(N2CCN(C(=O)[C@H](Cc3ccc(O)cc3)n3cc([C@@H](N)C(C)CC)nn3)CC2)nc(N2CCN(C(=O)[C@H](Cc3cc4ccccc4[nH]3)n3cc([C@@H](N)Cc4ccc(O)cc4)nn3)CC2)n1 (stereo partly specified) | -10% | · | · | · | · | 8%
COC(=O)C#CC(=O)OC | · | · | · | 15%[60.1 µM] | · | 9%
COc1cc(/C=N/NC(=O)c2cc(-c3ccc4c(c3)OCO4)n[nH]2)ccc1O | 8.9µM* | ? | ? | 79µM* | -10% | 3%
COc1ccc(NC(=O)CCn2c(-c3ccc(F)cc3)cc(C(C)=O)c2C)c(OC)c1 | -5% | 28% | -20% | -9%[60.1 µM] | 11% | 5%
